Data: PubChem BioAssay (NCI)
About 83,000 compounds went through this panel and 20% of them were active in at least one assay; those are over-represented in the sample as a whole.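 Note: values are percent growth. 100 is the growth of untreated cells, values between 100 and 0 indicate rising inhibition; between -100 and 0 indicates cell death.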 Active and inactive are the calls of the source. The calls were made as follows: active = growth percent below 10; inactive = the rest.

Experiments:
Test in all cases: NCI-60 one-dose screen, 48 h (100 = growth as untreated, 0 = no growth, -100 = all killed)
Conditions in all cases: 10 µM unless noted
NCI-H23 lung = tested on: NCI-H23 lung
NCI-H226 lung = tested on: NCI-H226 lung
NCI-H322M lung = tested on: NCI-H322M lung
HOP-62 NSCLC = tested on: HOP-62 NSCLC
NCI-H460 lung = tested on: NCI-H460 lung
HOP-92 NSCLC = tested on: HOP-92 NSCLC
NCI-H522 lung = tested on: NCI-H522 lung
A549/ATCC NSCLC = tested on: A549/ATCC NSCLC
786-0 renal = tested on: 786-0 renal
COLO 205 colon = tested on: COLO 205 colon

Measured: growth

NC(=S)n1c(=O)n(-c2cccc(C(F)(F)F)c2)c(=O)c2cc(-c3ccc(F)cc3F)ccc21
inactive: 786-0 renal 11.4% | COLO 205 colon 37.5%
active: NCI-H23 lung -5.28% | NCI-H226 lung 9.53% | NCI-H322M lung 6.11% | HOP-62 NSCLC 1.42% | NCI-H460 lung 6.23% | HOP-92 NSCLC -29.9% | NCI-H522 lung -4.04% | A549/ATCC NSCLC 7.29%

CC1(C)CC[C@]23CC[C@]4(C)[C@H](CC[C@@H]5[C@@]6(C)CC[C@H](N)C(C)(C)[C@@H]6CC[C@]54C)[C@H]2[C@H]1OC3
inactive: NCI-H23 lung 88.8% | NCI-H226 lung 96.6% | NCI-H322M lung 93.6% | HOP-62 NSCLC 96.1% | HOP-92 NSCLC 69.3% | NCI-H522 lung 99% | A549/ATCC NSCLC 24.3%
active: NCI-H460 lung -34.8% | 786-0 renal -60.4% | COLO 205 colon -40.4%

C#Cc1nc(/C=C/C(=O)NO)cs1
inactive: NCI-H226 lung 75.8% | NCI-H322M lung 82.5% | HOP-62 NSCLC 48.5% | NCI-H460 lung 63.4% | A549/ATCC NSCLC 69.6% | COLO 205 colon 79.8%
active: NCI-H23 lung -86.7% | HOP-92 NSCLC -79.5% | NCI-H522 lung -60% | 786-0 renal -76.5%

O=C(Nc1cccc(C(F)(F)F)c1)N1CCN(c2cc(-c3cn(-c4ccccc4)nc3-c3cccc(O)c3)ccn2)CC1
inactive: NCI-H23 lung 37.7% | NCI-H226 lung 30.3% | NCI-H322M lung 73.9% | HOP-62 NSCLC 91.3% | NCI-H460 lung 63.4% | HOP-92 NSCLC 35.7% | NCI-H522 lung 31% | A549/ATCC NSCLC 44.8% | 786-0 renal 54.6% | COLO 205 colon 60%

CN(C)CCCOc1ccc(C(=C(c2ccccc2)C2CCCC2)c2ccc(OCCCN(C)C)cc2)cc1
active: NCI-H23 lung -78.8% | NCI-H226 lung -67.5% | NCI-H322M lung -97% | HOP-62 NSCLC -72.6% | NCI-H460 lung -62.6% | HOP-92 NSCLC -76.3% | NCI-H522 lung -89.8% | A549/ATCC NSCLC -79.2% | 786-0 renal -80.4% | COLO 205 colon -76.2%

CC1(C)CC[C@]2(C(=O)O)CC[C@]3(C)C(=CC[C@@H]4[C@@]5(C)CC[C@H](NOCCCN)C(C)(C)[C@@H]5CC[C@]43C)[C@@H]2C1
inactive: NCI-H23 lung 91.1% | NCI-H226 lung 90.3% | NCI-H322M lung 94% | HOP-62 NSCLC 102% | NCI-H460 lung 73.3% | HOP-92 NSCLC 62.3% | NCI-H522 lung 97.2% | A549/ATCC NSCLC 77.9% | 786-0 renal 98.6% | COLO 205 colon 19.6%

CCCCOc1ccc(S(=O)(=O)N2CCN(c3nc(C)cc(N4CCOCC4)n3)CC2)cc1
inactive: NCI-H23 lung 41.7% | NCI-H226 lung 67.2% | NCI-H322M lung 62.2% | HOP-62 NSCLC 59% | HOP-92 NSCLC 18.2% | NCI-H522 lung 88.8% | A549/ATCC NSCLC 27.3% | 786-0 renal 33.4%
active: NCI-H460 lung 1.22% | COLO 205 colon 5.81%

CC(=O)Nc1ccccc1-c1nc2ccccc2s1
inactive: NCI-H23 lung 91.8% | NCI-H226 lung 98.9% | NCI-H322M lung 101% | HOP-62 NSCLC 101% | NCI-H460 lung 101% | HOP-92 NSCLC 96.6% | NCI-H522 lung 95.7% | A549/ATCC NSCLC 106% | 786-0 renal 104% | COLO 205 colon 113%

Nc1ncc(-c2ccc3ncnc(NCc4ccccc4)c3c2)cn1
inactive: NCI-H23 lung 55.4% | NCI-H226 lung 33.9% | HOP-62 NSCLC 35.7% | NCI-H460 lung 44.7% | NCI-H522 lung 23.8% | A549/ATCC NSCLC 41.3% | 786-0 renal 31.3% | COLO 205 colon 69.3%
active: NCI-H322M lung 8.77% | HOP-92 NSCLC 8.86%

Cc1cc(Br)ccc1-n1cc(C#N)c(N)c1C(=O)c1ccc(Br)cc1
inactive: NCI-H23 lung 92.7% | NCI-H226 lung 97.7% | NCI-H322M lung 104% | HOP-62 NSCLC 103% | NCI-H460 lung 113% | HOP-92 NSCLC 94.2% | NCI-H522 lung 99.6% | A549/ATCC NSCLC 105% | 786-0 renal 93.5% | COLO 205 colon 118%

O=C(CSc1nnc(-c2cccs2)n1-c1ccccc1)Nc1ccccc1
inactive: NCI-H23 lung 86% | NCI-H226 lung 64.4% | NCI-H322M lung 84% | HOP-62 NSCLC 46.7% | NCI-H460 lung 81.8% | HOP-92 NSCLC 53.3% | NCI-H522 lung 57.7% | A549/ATCC NSCLC 87.7% | 786-0 renal 85.1% | COLO 205 colon 104%

CC1(C)CC[C@]2(C(=O)NCCCCCCN(CCCN)CCCN)CC[C@]3(C)C(=CC[C@@H]4[C@@]5(C)CC[C@H](O)C(C)(C)[C@@H]5CC[C@]43C)[C@@H]2C1
inactive: NCI-H23 lung 105% | NCI-H226 lung 100% | NCI-H322M lung 95.1% | HOP-62 NSCLC 111% | NCI-H460 lung 102% | HOP-92 NSCLC 101% | NCI-H522 lung 101% | A549/ATCC NSCLC 93.1% | 786-0 renal 91.5% | COLO 205 colon 102%

CC(=O)OCCCCN1C=C/C(=C\C(=O)n2ccc3ccccc32)c2ccccc21
inactive: NCI-H23 lung 96.2% | NCI-H226 lung 88.5% | NCI-H322M lung 98.7% | HOP-62 NSCLC 108% | NCI-H460 lung 102% | HOP-92 NSCLC 97.6% | NCI-H522 lung 99.1% | A549/ATCC NSCLC 113% | 786-0 renal 107% | COLO 205 colon 108%
